Results published in PubChem BioAssay (NCATS).
Records with an inconclusive call do not appear. Active and inactive are the calls of the source. Calls follow the shape of the dose curve; as a rule, active = well fitted curve in the direction sought with a large enough effect; inconclusive = small, poorly fitted or top-dose-only effect, or another doubt; inactive = no such curve, though single readings can be large; an effect the other way counts as inactive or inconclusive. Where a SMILES comes first, the peptide text is derived from it.

What was measured:
[1] = NS1 protein of Zika virus - qHTS assay to identify small molecule inhibitors in human HEK 293 cells (AID 1347053);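 also: series mostly up to about 46 µM; plate controls were infected untreated cells for no effect and uninfected cells for full effect; nearly all actives have a fitted effect of over 55% in size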
How it was run: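 HEK 293; 20 h pre-culture, 37 C/5% CO2; cpd 1 h pre-infection; ZIKV MR766, MOI = 0.5, 24 h, 37 C; TR-FRET NS1 readout (two anti-NS1 Abs); norm. to no-virus vs infected.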

[2] = qHTS of pediatric cancer cell lines to identify multiple opportunities for drug repurposing: Primary screen for TC32 cells (AID 1347089); also: % is scaled to controls: 0 for no effect and ±100 for the full control effect; nearly all actives have a fitted effect of over 60% in size
How it was run: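 TC32 cells, 500-1,000/well in growth medium, compound-treated 48 h at 37 °C; viability from CellTiter-Glo luminescence. Primary screen: MIPE 11-point (0.78 nM–46 µM final), NPC 8-point (0.59 nM–46 µM final); confirmatory at 11-point dilutions.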

[3] = qHTS of pediatric cancer cell lines to identify multiple opportunities for drug repurposing: Primary screen for DAOY cells (AID 1347090);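 also: series mostly up to about 46 µM; plate controls were DMSO for no effect and bortezomib for full effect; nearly all actives have a fitted effect of over 55% in size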
How it was run: (§1)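 Cell viability, CellTiter-Glo luminescence; 500-1,000 cells/well, 8- or 11-point titration, 48 h compound exposure at 37 degrees C, 5% CO2. Controls: DMSO neutral, bortezomib 2.3 µM final as positive.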

[4] = qHTS of pediatric cancer cell lines to identify multiple opportunities for drug repurposing: Primary screen for SJ-GBM2 cells (AID 1347091);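 also: plate controls were DMSO neutral control for no effect and bortezomib for full effect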
How it was run: as §1

[5] = qHTS of pediatric cancer cell lines to identify multiple opportunities for drug repurposing: Primary screen for A673 cells (AID 1347092); also: % is scaled to controls: 0 for no effect and ±100 for the full control effect; nearly all actives have a fitted effect of over 45% in size
How it was run: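 A673 cells (500-1,000 cells/well) were treated 48 hours at 37 degrees C with compounds at 11-point (0.78 nM to 46 µM) or 8-point (0.59 nM to 46 µM) dilutions. Viability read by CellTiter-Glo luminescence; concentration-response curves fitted.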

O=C1NC(c2ccccc2)(c2ccccc2)C(=O)N1COP(=O)(O)O
inactive: Potency [1] | Potency [2] | Potency [3] | Potency [4] | Potency [5]

C[C@H]1C[C@H]2[C@@H]3CCC4=CC(=O)C=C[C@]4(C)[C@H]3C(=O)C[C@]2(C)[C@@]1(O)C(=O)CO
inactive: Potency [1] | Potency [2] | Potency [3] | Potency [4] | Potency [5]

O=C(c1ccco1)N1CCNCC1
inactive: Potency [1] | Potency [2] | Potency [3] | Potency [4] | Potency [5]

Nc1ncnc2c1ncn2Cc1c(F)cccc1Cl
inactive: Potency [1] | Potency [2] | Potency [3] | Potency [4] | Potency [5]

O=C(Oc1ccccc1)c1ccccc1O
inactive: Potency [1] | Potency [2] | Potency [3] | Potency [4] | Potency [5]

CN1CCCN=C1/C=C/c1cccs1
inactive: Potency [1] | Potency [2] | Potency [3] | Potency [4] | Potency [5]

OC(CCCN1CCCCC1)(c1ccccc1)c1ccccc1
inactive: Potency [1] | Potency [2] | Potency [3] | Potency [4] | Potency [5]

O=C(OCC1(COC(=O)c2cccnc2)CCCC(COC(=O)c2cccnc2)(COC(=O)c2cccnc2)C1O)c1cccnc1
inactive: Potency [1] | Potency [2] | Potency [3] | Potency [4] | Potency [5]

Cc1ccc2ccc(Cl)cc2n1
inactive: Potency [1] | Potency [2] | Potency [3] | Potency [4] | Potency [5]

CN1CCN(N)CC1
inactive: Potency [1] | Potency [2] | Potency [3] | Potency [4] | Potency [5]

CC(=O)N[C@@H](CO)C(=O)N[C@@H](CC(=O)O)C(=O)N[C@@H](CCCCN)C(=O)N1CCC[C@H]1C(=O)O (Ac-SDKP-OH)
inactive: Potency [1] | Potency [2] | Potency [3] | Potency [4] | Potency [5]

CCOC(=O)c1ccc(O)c(O)c1
inactive: Potency [1] | Potency [2] | Potency [3] | Potency [4] | Potency [5]

C[C@@H]1C[C@H]2[C@@H]3CCC4=CC(=O)C=C[C@]4(C)[C@@]3(F)[C@@H](O)C[C@]2(C)[C@@]1(O)C(=O)COC(=O)c1ccncc1
inactive: Potency [1] | Potency [2] | Potency [3] | Potency [4] | Potency [5]

NCC(=O)O
inactive: Potency [1] | Potency [2] | Potency [3] | Potency [4] | Potency [5]

COc1cc(/C=C/C(N)=O)cc(OC)c1OC
inactive: Potency [1] | Potency [2] | Potency [3] | Potency [4] | Potency [5]

CC(C)OP(=O)(CP(=O)(OC(C)C)OC(C)C)OC(C)C
inactive: Potency [1] | Potency [2] | Potency [3] | Potency [4] | Potency [5]

CO/N=C(/C(=O)N[C@@H]1C(=O)N2C(C(=O)O)=C(Cn3nnc(C)n3)CS[C@H]12)c1csc(N)n1
inactive: Potency [1] | Potency [2] | Potency [3] | Potency [4] | Potency [5]

Cc1cccc(OCC(O)CNC(C)(C)C)c1C (stereo not given)
inactive: Potency [1] | Potency [2] | Potency [3] | Potency [4] | Potency [5]

Cc1nc([N+](=O)[O-])cn1-c1ccc([N+](=O)[O-])cc1
inactive: Potency [1] | Potency [2] | Potency [3] | Potency [4] | Potency [5]

CCOC(=O)c1ccc(OCCN2C[C@H](O)[C@@H](O)[C@H](O)[C@H]2CO)cc1
inactive: Potency [1] | Potency [2] | Potency [3] | Potency [4] | Potency [5]

COC(=O)c1ccc(NC(C)=O)cc1OC
inactive: Potency [1] | Potency [2] | Potency [3] | Potency [4] | Potency [5]

O=C(CCOCCOCCOCCOCCC(=O)Nc1c(I)cc(I)c(C(=O)O)c1I)Nc1c(I)cc(I)c(C(=O)O)c1I
inactive: Potency [1] | Potency [2] | Potency [3] | Potency [4] | Potency [5]

CN(C)CCOC(c1ccccc1)c1ccc(Br)cc1 (stereo not given)
inactive: Potency [1] | Potency [2] | Potency [3] | Potency [4] | Potency [5]

Cn1c(=O)c2c(ncn2CC(=O)O)n(C)c1=O
inactive: Potency [1] | Potency [2] | Potency [3] | Potency [4] | Potency [5]

Cc1cc(O)c2c(O)c3c(O)cccc3cc2c1
inactive: Potency [1] | Potency [2] | Potency [3] | Potency [4] | Potency [5]

CC(=O)c1ccc(O)c(C(N)=O)c1
inactive: Potency [1] | Potency [2] | Potency [3] | Potency [4] | Potency [5]

CN1C(CSCC(F)(F)F)Nc2cc(Cl)c(S(N)(=O)=O)cc2S1(=O)=O (stereo not given)
inactive: Potency [1] | Potency [2] | Potency [3] | Potency [4] | Potency [5]

O=C1c2ccccc2CCc2ccccc21
inactive: Potency [1] | Potency [2] | Potency [3] | Potency [4] | Potency [5]

NCC[C@H](O)C(=O)N[C@@H]1C[C@H](N)[C@@H](O[C@H]2O[C@H](CN)[C@@H](O)[C@H](O)[C@@H]2O)[C@H](O)[C@@H]1O[C@H]1O[C@H](CO)[C@@H](O)[C@H](N)[C@@H]1O
inactive: activity change, negative = inhibition [1] -0.409% [at 0.593 µM] | activity change, negative = cytotoxic [2] 10.2% [at 0.594 µM] | activity change, negative = cytotoxic [3] 11.4% [at 0.597 µM] | activity change, negative = cytotoxic [4] 26.2% [at 0.597 µM] | activity change, negative = cytotoxic [5] -3.3% [at 0.597 µM]

CCN(CC)C(=O)C1CN2CCc3cc(OC)c(OC)cc3C2CC1OC(C)=O (stereo not given)
inactive: Potency [1] | Potency [2] | Potency [3] | Potency [4] | Potency [5]

COc1cc2c(cc1OC)C(=O)CC2
inactive: Potency [1] | Potency [2] | Potency [3] | Potency [4] | Potency [5]

O=P(O)(O)OCC(O)CO (stereo not given)
inactive: Potency [1] | Potency [2] | Potency [3] | Potency [4] | Potency [5]

COc1ccc2c(c1)CCCC2=O
inactive: Potency [1] | Potency [2] | Potency [3] | Potency [4] | Potency [5]

CCC(C(=O)NC(=O)NC(C)=O)c1ccccc1 (stereo not given)
inactive: Potency [1] | Potency [2] | Potency [3] | Potency [4] | Potency [5]
